The record followed here is publication PMC5540273 (PLoS ONE, 2017).
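Also: KINOMEscan kinase panel screen.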

The assay deals with LIMK2. The following applies: concentration: 1 μM, replicates: in singlicate; n = 1.
Consider `Nc1n[nH]c2cnc(-c3ccccc3)cc12` [SB-642124], for which the “%Inh” value came out at 1%.
To `COc1cccc(C2=C(Nc3ccc(Cl)c(C(=O)O)c3)C(=O)NC2=O)c1` [SB-390769] belongs 0%.
For `Cn1cc(-c2ccc3c(c2)CCN3C(=O)Cc2cccc(Cl)c2)c2c(N)ncnc21` [GSK2606590] the value was 52%.
To `COc1cccc(-c2ccc3c(NC(=O)C4CC4)n[nH]c3n2)c1` [SB-710903] belongs 55%; to `Cc1ccc(C(=O)N2CC[C@@H](O)C2)cc1-n1c(C)cc(OCc2ccc(F)cc2F)c(Br)c1=O`, 0%; to `O=c1[nH]cc(-c2ccc(N3CCOCC3)cc2)c2sc(-c3cn[nH]c3)cc12` [GSK2276055], 0%.
Consider `COc1cc(Nc2ncc3c(C)nc(-c4cc5ccccc5[nH]4)n3n2)cc(OC)c1OC` [GW869516], for which the “%Inh” value came out at 4%.
For `O=C(Nc1cccc(-c2nn3ccccc3c2-c2ccnc(Nc3cccc(F)c3)n2)c1)c1c(F)ccc(F)c1Cl` [GSK357952] the value was 0%; for `CSc1cccc2c(-c3ccncn3)c(-c3ccc(F)cc3)nn12` [GW514786], 0%; for `COc1cc(Nc2nccc(-c3c(-c4cccc(NC(=O)c5c(F)cccc5F)c4)nn4ncccc34)n2)cc(OC)c1OC` [GSK327238], 8%.
For `Cc1ccc(S(=O)(=O)Nc2ccc(Nc3nccc(Nc4cccc5[nH]ncc45)n3)cc2)cc1` [GSK581271] the value was 0%; for `O=C(Nc1cccc(-c2nn3ncccc3c2-c2ccnc(Nc3ccccc3)n2)c1)c1c(F)cccc1F` [GSK198271], 0%.
In the case of `Cl.c1ccc(-c2ccc3c(Nc4ccc5[nH]ncc5c4)ccnc3c2)nc1` [GW440137], the “%Inh” value was 23%.
For `CN(C)S(=O)(=O)c1cc(-c2ccc3nccc(-c4cccc(S(N)(=O)=O)c4)c3c2)cnc1N` [GSK1669921] the value was 5%.
For `COc1ccc(CNC(=O)NC2CCN(c3ccnc(Nc4ccc(F)cc4)n3)CC2)cc1` [GSK1379788] the value was 0%; for `Cl.Cl.NCC(C(=O)Nc1cc(Br)c(-c2ccnc3[nH]ccc23)s1)c1ccccc1` (stereo not shown) [GSK1269851], 0%; for `CCS(=O)(=O)c1ccc(OC)c(Nc2nccc(-c3c(-c4cccc(NC(=O)c5c(F)cccc5F)c4)nn4ncccc34)n2)c1` [GSK326180], 3%.
For `Fc1ccc(-c2ncn(C3CCNCC3)c2-c2ccnc(Oc3ccc(-c4ccccc4)cc3)n2)cc1` [SB-245391] the value was 0%.
As for `CN(c1ccc(NC(=O)Nc2cc(C(F)(F)F)ccc2F)cc1)c1ccnc(Nc2ccc(S(N)(=O)=O)cc2)n1` [GW809893], the “%Inh” value came out at 84%.
To `Cc1ccc(F)c(C(=O)Nc2cccc(-c3nn4ccccc4c3-c3ccnc(Nc4cccc(F)c4)n3)c2)c1F` [GSK361061] belongs 15%.
To `CC(C)(C)c1ccc2nccc(Nc3cccc(O)c3)c2c1` [GW856795] belongs 1%; to `O=C(Nc1n[nH]c2cc(-c3ccoc3)ccc12)C1CC1` [SB-738481], 22%.
For `CCn1c(-c2nonc2N)nc2c(C#CC(C)(C)O)nc(OC[C@H](N)c3ccccc3)cc21` [GSK943949] the value was 6%; for `Cl.c1ccc(-c2ccc3c(Nc4ccc5[nH]ccc5c4)ccnc3c2)nc1` [GW440138], 0%; for `Cn1cc(-c2[nH]c3cc(NC(=O)[C@H](N)C4CCCCC4)cc4c3c2C=NNC4=O)cn1`, 96.6%.
As to `C[C@@H]1CC[C@@H](C(=O)Nc2ccccc2)CN1c1cc(-c2ccc3c(N)n[nH]c3c2)nc(N)n1` [GSK2286062], the “%Inh” value came out at 3%.
To `Nc1ncc(-c2cccnc2)c2scc(-c3ccc4c(c3)CCN4C(=O)Cc3ccccc3)c12` [GSK683281] belongs 36%; to `CC(=O)Nc1nc2cnc(Nc3cc(NC(=O)c4cccc(C5(C#N)CC5)c4Cl)ccc3C)nc2s1`, 0%.
To `CCc1ccc(-c2ccc3c(c2)-c2c(cnn2C)S(=O)(=O)N3C)cc1` belongs 0%; to `COCCOCCOc1cc2ncc3c4ccc(C#N)cc4[nH]c3c2cc1OC`, 1%; to `Cc1ccc(C(=O)Nc2ccc(Nc3ccnc4cc(-c5nccs5)ccc34)cc2O)cc1.Cl` [GW494702], 0%.
To `COc1cc(Nc2nccc(N3CCC(NC(=O)c4cc5ccccc5s4)C3)n2)cc(OC)c1OC` (stereo not shown) [GSK1379760] belongs 24%; to `Cl.NC(=O)c1cccc(Nc2nccc(Nc3ccc(Oc4c(Cl)cccc4Cl)c(Cl)c3)n2)c1` [GW659009], 0%; to `Cc1cccc(NC(=O)Nc2ccc(Oc3ncnc4ccn(C)c34)cc2)c1`, 0%.
Turning to `CNC(=O)c1ccccc1Nc1nc(Nc2ccc(N3CCOCC3)cc2)ncc1Cl.Cl` [GSK1576028], the “%Inh” value is recorded as 30%.
To `COc1cc2c(cc1OCCN1CCNCC1)ncc1c3ccc(C#N)cc3[nH]c21` belongs 0%.
To `Cc1occc1-c1ncc(OC[C@@H](N)Cc2c[nH]c3ccccc23)cc1-c1ccc2[nH]nc(C)c2c1.O=C(O)C(F)(F)F` [GSK682037] belongs 0%.
